MITF TRPM1 inh: reduces MITF-dependent TRPM1 promoter luciferase signal; SK-MEL-5 TRPM1 promoter luciferase, 24 h; inhibition, % at 12.5 µM; 0.83% of 330,000 active;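 active means mean inhibition across replicates of 60% or more, whatever share of single replicates reaches that level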
CF NFkB inh: blocks PAF-induced NF-kB reporter in cystic fibrosis cells | inhibition, % at 5 µM | KKLEB NF-kB-GFP reporter, GFP fluorescence overnight | AID 588850 | 0.86% of 360,000 active;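 active means at least 50% inhibition at 5 µM, scaled per plate between neutral and stimulator controls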;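 further: PAF is a Pseudomonas aeruginosa culture filtrate used as stimulus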
KKLEB cytotox: counter-screen for CF NF-kB inhibitors: cytotoxicity; KKLEB CF airway cells viability, ATPlite luminescence, overnight; hits give low values; cells stimulated with P. aeruginosa culture filtrate; activity change (cytotoxicity), % at 5 µM; AID 602141; 0.36% of 360,000 active;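 active means corrected activity change at or below -50% at 5 µM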
Peg3 prom inh: inhibitors of Peg3 promoter; HeLa PEG-Prom luciferase reporter, luminescence, overnight; inhibition, % at 20 µM; 1.7% of 360,000 active;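 active means inhibition of at least 50% at 20 µM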
HIF-2a block: HIF-2a inhibition; 786-0 RCC cells HIF-2a reporter, luciferase luminescence, overnight; inhibition, % at 18.8 µM; 0.72% of 360,000 active;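 active means inhibition of the luminescence signal of 40% or more relative to plate controls, in a single-dose primary screen at 18.75 µM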
B2AR ag: human beta-2 adrenergic receptor agonism by FAP | 0.43% of 340,000 active | P07550 | Am2.2-beta2AR cells, FAP receptor internalization, flow cytometry | response, % (test concentration not listed);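 active means response above a set limit, near 3 SD of response in nonfluorescent compounds, cut at about 42% in these data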
Target sequence (P07550 whole entry, looked up): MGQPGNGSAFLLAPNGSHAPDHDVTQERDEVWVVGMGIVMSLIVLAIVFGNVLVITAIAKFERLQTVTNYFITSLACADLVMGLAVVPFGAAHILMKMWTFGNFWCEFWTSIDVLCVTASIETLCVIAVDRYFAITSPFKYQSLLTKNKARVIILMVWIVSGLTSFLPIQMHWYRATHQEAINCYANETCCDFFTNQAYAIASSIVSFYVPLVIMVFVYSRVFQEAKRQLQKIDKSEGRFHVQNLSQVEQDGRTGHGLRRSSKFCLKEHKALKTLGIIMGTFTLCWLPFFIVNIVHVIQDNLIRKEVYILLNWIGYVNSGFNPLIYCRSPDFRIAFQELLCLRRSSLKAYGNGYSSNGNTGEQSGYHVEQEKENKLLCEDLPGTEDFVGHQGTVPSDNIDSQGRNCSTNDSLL
B2AR ag CP1: agonists of human beta-2 adrenergic receptor. 25% of 1,100 active. Am2.2-beta2AR cells, FAP surface receptor, flow cytometry; hits give low values. percent response (surface receptor), % at 10 µM. shares compounds with B2AR ag;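 active means surface receptor percent response at or below 58%, roughly 3 SD from nonfluorescent compounds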
FAP fluor counter: fluorescence artifact in beta-2AR agonist FAP counterscreen; shares compounds with B2AR ag; Am2.2 cells, FAP fluorogen flow cytometry; hits give low values; calls only at 10 µM; 1,100 tested, under 10 active; AID 588765;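 active means percent response below a set limit in fluorescence channel 1 and below 50% in channel 8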
Of the large screens only hits and unclear results are named; the others gave an inactive call (follow-up assays come after a bar, where shown); ! = a repeat was not active. Hits are enriched below; roughly 2.8% of the tested compounds scored in any of these assays.

CC1(C)Cc2c(c(-c3ccco3)nc3sc4c(NCCCO)ncnc4c23)CO1	B2AR ag 111 | B2AR ag CP1 26 | FAP fluor counter inactive
NC(=O)CC(NC(=O)c1ccccc1)c1ccc(NCCCN2CCCC2=O)c([N+](=O)[O-])c1 (stereo not drawn)	B2AR ag 90 | B2AR ag CP1 36 | FAP fluor counter inactive
Cc1ccc(Cl)cc1N1CCN(C(=O)Cc2c(C(=O)O)[nH]c3ccc(Cl)cc23)CC1	B2AR ag 75 | B2AR ag CP1 inactive | FAP fluor counter inactive
CC1(C)C2CCC1(CS(=O)(=O)N1CCN(c3ccccc3F)CC1)C(=O)C2 (stereo not drawn)	B2AR ag 72 | B2AR ag CP1 inactive | FAP fluor counter inactive
C[C@@H]1CN([C@@H](C)CO)C(=O)CCCn2nncc2CO[C@H]1CN(C)S(=O)(=O)c1ccccc1C#N	none (no result: MITF TRPM1 inh, B2AR ag)
COC(=O)c1ccc(N2CCN(C)CC2)c(NC(=O)c2sc3ccccc3c2Cl)c1	Peg3 prom inh 110, B2AR ag 71 | B2AR ag CP1 inactive | FAP fluor counter inactive
CC(C)(C)c1ccc(OCC(=O)Nc2ccc(-c3nc4cccnc4o3)cc2)cc1	B2AR ag 109.6 | B2AR ag CP1 40.4 | FAP fluor counter inactive
O=C(CSc1nc(C2CC2)nc2ccccc12)Nc1ccccc1	none
CC(=O)Nc1ccc(Nc2cc(C(C)C)nc3c(-c4ccccc4)c(C)nn23)cc1	B2AR ag 52 | B2AR ag CP1 inactive | FAP fluor counter inactive
O=C1C(=Cc2cccs2)C(=O)c2ccccc21	none
O=C(Cc1ccc(Cl)cc1)NN1C(=O)c2ccccc2C1=O	none
COc1ccc(-c2sc3ccccc3c2C#CCCO)cc1	none
CC1CCN(C(=O)c2[nH]cnc2C(=O)Nc2ccccc2F)CC1	none (no result: MITF TRPM1 inh, B2AR ag)
CCOC(=O)c1cc(-c2cccs2)nc2c1c(C)nn2-c1ccccn1	none
COc1ccccc1C(=O)NC(=O)COC(=O)Cc1ccc(F)cc1	B2AR ag 58 | B2AR ag CP1 inactive | FAP fluor counter inactive
CC(C)CN(C(=O)c1ccc2c(c1)OCCO2)c1c(N)n(Cc2ccccc2)c(=O)[nH]c1=O	B2AR ag 66 | B2AR ag CP1 inactive | FAP fluor counter inactive
CC(=O)Nc1ccc2c(c1)CCc1ccccc1-2	none
CCn1c(SCC(=O)c2cc(OC)ccc2OC)nnc1C(C)C	none
CCCCN(C(=O)c1ccc(NC(=O)C(C)C)cc1)c1ccccc1	B2AR ag 95 | B2AR ag CP1 20 | FAP fluor counter inactive
O=C(CCCCCn1c(=O)[nH]c2ccsc2c1=O)NCc1ccc(F)cc1	B2AR ag 109 | B2AR ag CP1 1.5 | FAP fluor counter inactive
COC(=O)C[C@H]1C=C[C@H](NS(=O)(=O)c2cn(C)cn2)[C@@H](CO)O1	none (no result: MITF TRPM1 inh, CF NFkB inh, KKLEB cytotox, Peg3 prom inh, B2AR ag)
O=c1[nH]c2cc([N+](=O)[O-])ccc2c2ccccc12	none
COc1ccc(CNc2ncc(-c3ccccc3)n2C)cc1	none
CCCc1nc2oc3c(NCCN(C)C)ncnc3c2c2c1CCCC2	MITF TRPM1 inh 76, Peg3 prom inh 68 | B2AR ag CP1 inactive | FAP fluor counter inactive
COc1cccc(C(C(=O)NC2CCCC2)N2CCN(c3ncccc3C#N)CC2)c1OC (stereo not drawn)	none (no result: MITF TRPM1 inh, CF NFkB inh, KKLEB cytotox, Peg3 prom inh, B2AR ag)
CC1(c2nc3ccccc3[nH]2)CCCC2=Nc3ccccc3CN21 (stereo not drawn)	none (no result: MITF TRPM1 inh, CF NFkB inh, KKLEB cytotox, Peg3 prom inh, B2AR ag)
NC(=O)CC(NC(=O)Cc1ccc(Cl)cc1)c1ccc(NCCCN2CCCC2=O)c([N+](=O)[O-])c1 (stereo not drawn)	none | B2AR ag CP1 inactive | FAP fluor counter inactive
CC(C)(C)S(=O)N1Cc2cc(C(=O)NCc3ccc4c(c3)OCO4)nc(-c3cccc(-c4ccccc4)c3)c2[C@@H]1CCO (stereo partly drawn)	none (no result: MITF TRPM1 inh, B2AR ag)
O=C1CCCN1c1ccc([N+](=O)[O-])cc1	none (no result: MITF TRPM1 inh, B2AR ag)
COc1cc2c(cc1Cl)C(=O)C(F)(c1ccccc1)C(=O)N2 (stereo not drawn)	B2AR ag 81 | B2AR ag CP1 13 | FAP fluor counter inactive
CC(=O)Nc1cc2ccccc2oc1=O	none
CCCCN(C1CCS(=O)(=O)C1)S(=O)(=O)c1ccc(OC)c(OC)c1 (stereo not drawn)	none
O=C(CSc1nnc(-c2ccc(Br)cc2)o1)Nc1cccc2ccccc12	none
N#CCC(=O)Nc1ccc(C(=O)OCC(=O)C23CC4CC(CC(C4)C2)C3)cc1	none
CCN(CC)CCNc1ncnc2c1sc1nc(N3CCCC3)c3c(c12)CC(C)(C)OC3	Peg3 prom inh 78.8, B2AR ag 65.1 | B2AR ag CP1 inactive | FAP fluor counter inactive
CCCc1cc(=O)n2c(nc3ccccc32)[nH]1	B2AR ag 68 | B2AR ag CP1 inactive | FAP fluor counter inactive
Oc1ccccc1/C=N/Nc1nc2ccccc2o1	none | B2AR ag CP1 inactive | FAP fluor counter inactive
CCOc1ccccc1C(=O)NC(C(=O)OCn1nnc2ccccc2c1=O)C(C)C (stereo not drawn)	none (no result: MITF TRPM1 inh, B2AR ag)
Cc1ccccc1N=C/C=C1/C=C(c2ccccc2)OC(C)(C)O1	B2AR ag 43 | B2AR ag CP1 inactive | FAP fluor counter inactive
CC(C)NC(=O)N1Cc2cc(C(=O)NC3CCC3)nc(-c3cccc(-c4cncnc4)c3)c2[C@H]1CCO	none (no result: MITF TRPM1 inh, CF NFkB inh, KKLEB cytotox, Peg3 prom inh, B2AR ag)
COCC(C)NC(=O)CCS(=O)(=O)c1nc(-c2ccc(OC)cc2)cc(C(F)(F)F)n1 (stereo not drawn)	CF NFkB inh 86, KKLEB cytotox -76, Peg3 prom inh 110, HIF-2a block 94, B2AR ag 53 | B2AR ag CP1 25! | FAP fluor counter inactive
CC(C)c1ccc2c(c1)CC[C@H]1[C@](C)(CN)CCC[C@]21C	MITF TRPM1 inh 102!, Peg3 prom inh 90!, B2AR ag 50! | B2AR ag CP1 inactive | FAP fluor counter inactive
CC(=O)Nc1ccc(CNc2nc3cc(-c4cccc(C(F)(F)F)c4)sc3c(=O)n2C)cc1	none (no result: MITF TRPM1 inh, B2AR ag)
COc1ccc(/C(O)=C2\C(=O)C(=O)N(c3cc(C)on3)C2c2ccccc2OC)cc1 (stereo not drawn)	B2AR ag 50 | B2AR ag CP1 inactive | FAP fluor counter inactive
NS(=O)(=O)c1cc(C(=O)O)cc(N2CCCC2)c1Oc1ccccc1	none
CCOc1cc(C(=O)Nc2cc(C)ccn2)cc(OCC)c1OCC	none
CC(C)C[C@@H]1O[C@H](CCc2ccccc2)Cc2[nH]c(=S)[nH]c(=O)c21	none (no result: MITF TRPM1 inh, CF NFkB inh, KKLEB cytotox, Peg3 prom inh, B2AR ag)
O=C(CSc1nc2ccccc2s1)N1CCCCC1	none
Cc1ccc(SCc2[nH]nc3c2C2(C(=O)Nc4ccc([N+](=O)[O-])cc42)C(C#N)=C(N)O3)cc1 (stereo not drawn)	B2AR ag 84 | B2AR ag CP1 inactive | FAP fluor counter inactive
COc1cccc(CNc2nc(-c3cccnc3)nc3ccccc23)c1	none | B2AR ag CP1 inactive | FAP fluor counter inactive

Assay outcomes deposited in PubChem BioAssay by several laboratories.
